NadD block – NadD (S. aureus) enzyme inhibition; inhibition, % at 20 µM; actives 0.78% (n = 360,000); purified NadD enzyme, colorimetric absorbance read-out; AID 602399; in the data active = inhibition above about 26%
bovine MsrA act – activates bovine MsrA enzyme; actives 0.3% (n = 360,000); activation, % at 10.6 µM; AID 602163; purified bovine MsrA, absorbance read-out; in the data active = activation above about 7.5%
MsrA inhibitor – bovine MsrA inhibition; purified bovine MsrA, absorbance read-out; inhibition, % at 15.5 µM; actives 0.75% (n = 360,000); AID 651718; in the data active = inhibition above about 4.5%
rCAG binder – molecules binding r(CAG) RNA repeats; inhibition, % at 3 µM; AID 651821; actives 1.3% (n = 370,000); r(CAG) RNA repeat, TO-PRO-1 dye displacement fluorescence;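 active = inhibition above the plate cutoff, the mean of all test compounds on that plate plus 3 SD, cut at about 35% in these data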;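 also: higher means more dye released from RNA so lower well fluorescence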
NadD conf – confirmation of Staphylococcus aureus NadD inhibitors. shares compounds with NadD block. purified S. aureus NadD, colorimetric enzyme assay. inhibition, % at 20 µM. actives 13% (n = 2,000). AID 624309; in the data active = inhibition mostly above about 42%, no sharp cut-off; inactive = mostly below about 42%
rCAG binder conf – r(CAG) RNA repeat binding, confirmation | inhibition, % at 3 µM | shares compounds with rCAG binder | actives 70% (n = 4,300) | TO-PRO-1 dye displacement fluorescence;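 active = inhibition above a per-plate cutoff, the mean inhibition of sample wells plus 3 SD, cut at about 35% in these data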;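 also: loss of TO-PRO-1 fluorescence as compound displaces dye from 1x1 AA loop RNA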
DNA CAG counter – disrupts DNA CAG TO-PRO-1 complex, flagging rCAG hits; d(CAG) DNA oligo TO-PRO-1 dye displacement, fluorescence; inhibition, % at 3 µM; actives 94% (n = 4,300); shares compounds with rCAG binder; AID 652068;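 active = inhibition above its plate's cutoff, the mean test-well inhibition plus 3 SD, cut at about 4.8% in these data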;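 also: hits displace the dye from DNA and so lower well fluorescence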
Numbers stand for hits; n = inactive; x = no result given. Shown are actives, neighbours in structure and some others; about 2.7% of the full set was active somewhere.

SMILES	NadD block	bovine MsrA act	MsrA inhibitor	rCAG binder	NadD conf	rCAG binder conf	DNA CAG counter
CN(CCc1ccccc1)C(=O)c1cccc(NC(=O)Cc2cccc(NC(=O)C3CCCN(C(=O)C4CC4)C3)c2)c1 (centres undefined)	n	n	n	n	x	x	x
CCN(CC)c1nc2c3c(nc4c(c3c1C#N)CC(=O)N4c1ccc(Cl)cc1)NC(C)=N2	45	n	n	60	n	52	23
COc1cccc(Nc2nc(-c3sc(NC(=O)c4ccco4)nc3C)cs2)c1	30	n	n	37	42	n	17
Cc1cc(-c2csc(N)n2)c(C)n1CCc1ccccc1	n	n	n	n	x	x	x
CCc1ccc(N2C(=O)Cc3c2nc(N)c(C#N)c3N)cc1	n	n	n	n	x	x	x
O=C(NCC1CCCCC1)c1cccc([N+](=O)[O-])c1	n	n	n	n	x	x	x
COc1cc(CC(=O)Nc2sc3c(c2C(N)=O)CCCC3)cc(OC)c1OC	n	n	n	n	x	x	x
O=C(NCc1cccnc1)c1csc([C@@H]2C[C@H](O)[C@@H](CO)O2)n1	n	n	n	n	x	x	x
c1ccc(Cn2ccc3ccc(-c4ccc5ccn(Cc6cccc(Oc7ccccc7)c6)c5c4)cc32)cc1	x	x	x	n	x	x	x
COc1ccccc1-n1c(SCC(=O)NC2CCS(=O)(=O)C2)nc2cc([N+](=O)[O-])ccc21 (centres undefined)	n	n	n	n	x	x	x
C=CCSC1=N/C(=C\c2cc(OCC)c(OC(C)=O)c([N+](=O)[O-])c2)C(=O)S1	33	n	n	41	n	61	20
CSCCC(NC(=O)c1ccc(Cl)cc1Cl)C(=O)N1CCCCCCC1 (centres undefined)	n	n	n	n	x	x	x
O=c1cc(-c2ccc(O)c(-c3c(O)cc(O)c4c(=O)cc(-c5ccc(O)cc5)oc34)c2)oc2cc(O)cc(O)c12	77	n	n	92	66	79	53
COc1ccc(CN2CCNC(=O)C2CC(=O)N2CCCO2)c(OC)c1 (centres undefined)	n	n	n	n	x	x	x
Cc1ccc(C(C)C)c(OCc2ccc(C(=O)N/N=C/c3ccc(C(=O)O)cc3)cc2)c1	30.0	n	n	n	n	x	x
COc1cc(CC(=O)O)c([N+](=O)[O-])cc1OC	n	n	n	n	x	x	x
O=C(N/N=C/C=C/c1ccccc1)c1ccc(Br)cc1	n	n	n	n	x	x	x
Cc1cc(=O)oc2c(O)c(O)ccc12	n	n	n	n	x	x	x
COc1ccc(Br)cc1/C=c1\sc2nc(-c3ccco3)nn2c1=O	40.3	n	n	46.1	n	42.5	20.6
O=C1NC[C@H](Cc2ccc(O)cc2)N(C[C@@H]2CCCN2C[C@H](Cc2ccc(O)cc2)N2C[C@H](Cc3ccccc3)N(CC3CCCCCC3)C(=O)C2=O)C1=O	45	n	n	n	n	x	x
Cc1cc(C)c2nc(N3C(=O)C(O)=C(C(=O)c4ccco4)C3c3ccco3)sc2c1 (centres undefined)	39	n	n	81	n	82	49
O=C1C(Nc2ccccc2)=C/C(=N/S(=O)(=O)c2cccs2)c2ccccc21	n	n	x	x	x	x	x
Cc1ccc(-c2csc(N(C)C(=O)c3c(C)nn(-c4ccccc4)c3Cl)n2)cc1	n	n	n	n	x	x	x
CCCCC(=O)Nc1ccc(C)c(S(=O)(=O)N2CCCCCC2)c1	n	n	n	n	x	x	x
Cc1cccc(NS(=O)(=O)c2ccc3[nH]c(=O)cc(C(=O)OC(C)C(=O)Nc4ccc([N+](=O)[O-])cc4)c3c2)c1 (centres undefined)	43.4	n	n	46.0	n	36.3	16.9
SMILES	NadD block	bovine MsrA act	MsrA inhibitor	rCAG binder	NadD conf	rCAG binder conf	DNA CAG counter
COc1ccc(-c2nn(-c3ccccc3)cc2/C=C2/SC(=S)N(CCC(=O)O)C2=O)c(C)c1	n	n	n	n	x	x	x
COc1ccc([C@@H]2CC(=O)[C@@H]3CN(S(=O)(=O)c4ccc(Cl)cc4)[C@H](c4ccc(C)cc4)C[C@@H]3N2S(=O)(=O)c2ccccc2)cc1	30	n	n	n	n	x	x
CC(=O)Nc1cc2c3ccccc3n(C)c2cc1[N+](=O)[O-]	n	n	n	n	x	x	x
CN(C)/C=C1\N=C(c2ccc(Cl)cc2Cl)OC1=O	n	n	n	n	x	x	x
CCCn1c(N)c(N2CCCCC2)c(=O)n(CC(=O)Nc2ccc(C(C)=O)cc2)c1=O	n	n	n	n	x	x	x
CC(C)n1c(CNC(=O)c2ccccc2F)nnc1SCC(=O)NC1CCCCC1	32.4	n	n	46.3	n	n	18.2
CCN(C(=O)COC(=O)CCn1c(C)csc1=O)c1c(N)n(Cc2ccccc2)c(=O)[nH]c1=O	n	n	n	n	x	x	x
O=C1NC[C@H](CCCCN2C[C@@H](Cc3ccccc3)N(CCC3CCCCC3)C(=O)C2=O)N(CCC2CCCCC2)C1=O	n	n	n	n	x	x	x
CCn1c2ccccc2c2c3ncc4cccn4c3ccc21	39.4	n	n	39.3	n	55.5	25.1
O=C(COC(=O)c1cc(-c2ccco2)nc2ccccc12)NCc1ccccc1	46	n	n	38	n	n	n
CCOc1cccc(=O)c2c(C)n(CC(=O)c3ccccc3)c(C)c12	48	n	n	n	n	x	x
CN(CCC#N)C(=O)COC(=O)c1c2c(nc3ccccc13)/C(=C\c1ccco1)CC2	42	n	n	65	58	57	31
CN[C@H]1C[C@H]2c3[nH]c4cccc(-c5cccc(F)c5)c4c3CCN2C(=O)[C@H]1[C@H](C)O	x	x	x	n	x	x	x
O=C(O)CC/C(=C/c1cccc(NC(=O)c2ccccc2Cl)c1)c1nc2ccccc2s1	47	n	n	71	n	75	40
Cc1cccc(C)c1NC(=O)COC(=O)c1ccc2c(c1)OCO2	n	n	n	n	x	x	x
COc1cc(CN2CCC(C(=O)NC(c3ccc(-c4ccccc4)cc3)c3cnccn3)CC2)cc(OC)c1 (centres undefined)	n	n	n	n	x	x	x
CCOC(=O)c1sc2nc(-c3ccco3)c3c(c2c1N)CC(C)(C)OC3	32	n	n	51	n	35	14
C=CCNC(=S)Nc1cccc2[nH]ncc12	n	n	n	n	x	x	x
CCCCCCC(=O)Nc1nc(C)c(-c2csc(Nc3cc(Cl)ccc3C)n2)s1	39.0	n	n	38.5	n	n	11.1
O=C(Nc1nc2ccccc2s1)c1cnccn1	n	n	n	n	x	x	x
COc1ccc(Cl)cc1NC(=O)CSc1nc2[nH]ncc2c(=O)[nH]1	n	n	n	n	x	x	x
COc1ccc(CCN2CC(C(=O)OCC(=O)N(C)Cc3ccccc3)CC2=O)cc1OC (centres undefined)	n	n	n	n	x	x	x
Cc1nc(S/C(=C\c2ccc(OCc3ccccc3Cl)cc2)C(=O)O)n[nH]1	63	n	n	n	n	x	x
FC(F)(F)c1cc(Cl)c2nc(-c3ccco3)c(Cc3ccccc3C(F)(F)F)n2c1	43	n	n	58	n	x	x
Cc1ccc(-n2[nH]c(C)c(/C=N/Nc3ccc([N+](=O)[O-])cc3[N+](=O)[O-])c2=O)cc1C	36.5	n	n	n	n	x	x
CCCCC(=O)Nc1nc(C)c(-c2csc(Nc3cc(Cl)ccc3OC)n2)s1	33.6	n	n	45.0	n	n	13.1
